Bioassay records (PubChem)
This is a sample that favours compounds with a hit; in the whole collection about 1.8% have one here.
NALP3 yeast inh: NALP3 inflammasome inhibitors in reconstituted yeast, primary screen, luminescence, uHTS; Yeast reconstituted NLRP3/ASC/caspase-1, beta-gal luminescence, 24 h; inhibition, % at 10 µM; actives 0.39% (n = 330,000);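 active means inhibition of 50% or more; inactive means inhibition below 50%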;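 further: plate controls were induced DMSO wells for no effect and uninduced yeast grown without galactose for full effect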
Mot1-301 SUMO: yeast Mot1-301 growth rescue at high temperature, primary screen, SUMOylation pathway inhibitor project, S. cerevisiae, ATP luminescence, 38.5C | growth rescue, % at 18.8 µM | actives 1% (n = 320,000) | S. cerevisiae Mot1-301 growth rescue; percent above DMSO median, 100 means doubled;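 active means every valid replicate shows activation above 250% relative to neutral control wells; inactive means the rest, any valid replicate at or below 250%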;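 further: OY570 slx delta 5 strain wells were the positive control but not used for scaling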
PolyA inh: polyadenylation inhibitors in yeast reporter cells, primary screen, luminescence, S. cerevisiae; S. cerevisiae SKY197-pL101 polyadenylation reporter, beta-gal luminescence; efflux-impaired pdr1/pdr3 knockout yeast; score 100 = 6 SD above DMSO; activity score, % at 12 µM; actives 0.02% (n = 300,000); AID 1875, 2009;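 active means lowest replicate activity score at least 50, where 100 means six control SD above control mean; inconclusive means lowest score under 50 but half or more replicates reach 50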;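 further: yeast exposed to compound for 9 h at 30 °C; higher score means more reporter readthrough which indicates perturbed polyadenylation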
NALP1 inh: NALP1 inflammasome inhibitors in reconstituted yeast, colorimetric, S. cerevisiae, triplicate retest; S. cerevisiae NALP1/ASC/caspase-1 growth, X-gal OD620, 72 h; actives 0.61% (n = 280,000); inhibition, % at 10 µM; in the data active means inhibition mostly above about 24%, no sharp cut-off; inactive means mostly below about 32%
NALP3 yeast conf: NALP3 inhibitors retested in yeast, confirmation, luminescence, single concentration; inhibition, % at 10 µM; shares compounds with NALP3 yeast inh; actives 81% (n = 1,300); yeast expressing human NALP3; in the data active means inhibition above about 48%
Casp1 ASC ctr: CASP1-PYCARD signaling inhibition in yeast, confirmatory test, counterassay for NLRP3 inhibitor program, one-dose. AID 488784, 2010. actives 66% (n = 1,000). yeast expressing Caspase-1-ASC, luminescence counter screen. shares compounds with NALP3 yeast inh. inhibition, % at 10 µM
NALP3 retest: NALP3 inhibitors in yeast, repeat test, confirmation, luminescence, single concentration, retest; shares compounds with NALP3 yeast inh; yeast expressing human NALP3, luminescence read-out; inhibition, % at 10 µM; actives 53% (n = 1,000)
Numbers without * were called inactive; u = inconclusive; x = no result given. Unless noted, no stated cut-off is given here; in the data, active means inhibition above about 50%; inactive means the rest.

SMILES	NALP3 yeast inh	Mot1-301 SUMO	PolyA inh	NALP1 inh	NALP3 yeast conf	Casp1 ASC ctr	NALP3 retest
N#Cc1ccc(C(=O)OCCCc2cc3ccccc3c(=O)o2)cc1	66*	7	x	x	61*	61*	63*
N#Cc1ccsc1NC(=O)c1ccc(Cl)c([N+](=O)[O-])c1	78*	-14	0	-16	81*	x	x
O=C(Cc1ccc(F)cc1)Nc1ccc(S(=O)(=O)N2CCCC2)cc1	5	-25	4	x	x	x	x
C[C@@H](N)C(=O)NC[C@H]1CC[C@H](C(=O)N[C@@H](Cc2ccccc2)C(=O)O)CC1	62*	5	-17	16	76*	58*	63*
C/C(=N/NC(=O)c1ccc(C)s1)c1cccc(NC(=O)COc2ccc(Cl)cc2C)c1	6	7	-11	8	x	x	x
COc1ccc(CNC(=O)C2COc3ccccc3O2)c(OC)c1 (stereo unspecified)	53*	-12	3	-13	65*	46	39
CCCc1nnc(NC(=O)OCC)s1	19	-36	19	8	x	x	x
COc1cc(S(=O)(=O)N2CCN(Cc3cccs3)CC2)ccc1NC(C)=O	6	4	x	x	x	x	x
Fc1cccc(Nc2ncnc3c2cnn3-c2ccccc2)c1	63*	12	-7	10	77*	x	x
CCN1C(=O)[C@H]2[C@@H](c3ccc(OC)cc3)N3C(=O)CN(Cc4ccccc4)C(=O)[C@@]3(Cc3ccccc3)[C@H]2C1=O	15	-21	-17	19	x	x	x
O=C(c1ccc(Cl)s1)N1CCCC(N2CCN(c3ccc(F)cc3)CC2)C1 (stereo unspecified)	5	140	13	11	x	x	x
CSc1nnc(NC(=O)C2CCCCC2)s1	55*	6	x	x	75*	58*	38
Cc1ccc(S(=O)(=O)N2CCC(C(=O)OCC(=O)N3CCCC(C)C3)CC2)cc1C (stereo unspecified)	18	32	10	x	x	x	x
COCC1CCN(C(=O)c2cc(COc3cncc(Cl)c3)on2)C1 (stereo unspecified)	20	0	-2	27	x	x	x
Cn1c(=O)n(C)c2cc(S(=O)(=O)N3CCCCC3)ccc21	6	-7	11	10	x	x	x
CCCCc1cc(O)c(CCCC)c(O)c1	51*	-4	-57	16	62*	34	50
O=S(=O)(c1ccccc1)N1CCN(C/C=C/c2ccccc2)CC1	-4	-7	-6	3	x	x	x
Brc1ccc2c(c1)CN1CCCC1=N2	63*	4	-3	19	80*	53*	51*
CCN1/C(=C/C=C/c2oc3ccc4ccccc4c3[n+]2CC)Oc2ccc3ccccc3c21	59*	30	x	8	61*	x	x
COc1ccc(C(=O)NC(=S)Nc2ccccc2N2CCCCC2)cc1[N+](=O)[O-]	21	-25	4	46	x	x	x
CC(C)N(Cc1ccccc1)S(=O)(=O)c1ccc(F)cc1	51*	5	21	14	56*	29	31
CC1=NN(C(=O)c2ccc(Br)cc2)C(O)(C(F)(F)OC(F)(F)F)C1 (stereo unspecified)	51*	165	16	9	50*	x	x
Clc1cccc(Nc2ncnc3c2cnn3-c2ccccc2)c1	53*	392	-11	x	61*	46	48
Cc1cc(C)n2nc(-c3cccc(Br)c3)cc2n1	49	12	-7	24	x	x	x
O=C(CCl)Nc1ccc(N2CCCCCC2)cc1	60*	64	-3	19	77*	76*	53*
SMILES	NALP3 yeast inh	Mot1-301 SUMO	PolyA inh	NALP1 inh	NALP3 yeast conf	Casp1 ASC ctr	NALP3 retest
O=C1CC(=O)N(CCNc2ncc(C(F)(F)F)cc2Cl)C(=O)N1	-3	10	2	-4	x	x	x
COc1ccccc1N(CC(=O)NCCSCc1ccc(Cl)cc1)S(C)(=O)=O	8	-9	-1	16	x	x	x
CCOC(=O)N1CCN(C(=O)CSCC(=O)Nc2nc(-c3ccc(C)cc3)cs2)CC1	-1	-5	-11	30	x	x	x
Cc1cc(-c2ccc(Cl)cc2)n2nc(N)nc2n1	11	1	-9	10	x	x	x
O=C(C[C@H]1C/C=C\C[C@@H](Cc2ccc(F)cc2)C(=O)OC[C@@H](Cc2c[nH]c3ccccc23)NC1=O)NCCO	16	-5	x	x	x	x	x
O=C(NN1C(=O)CSC1=S)C(=O)NN1C(=O)CSC1=S	-7	-22	4	-4	x	x	x
Cc1ccc2nc(N/N=C\c3ccc([N+](=O)[O-])o3)nc(-c3ccccc3)c2c1	57*	2	-49	-5	44	43	33
Cc1cc(C)n2c(SCC(=O)NC3CCCC(C)C3C)nnc2n1 (stereo unspecified)	10	71	-7	-3	x	x	x
COc1ccc(-c2oc3ccccc3c2C(=O)OCc2ccccc2OC)cc1	11	641	21	5	x	x	x
COc1cccc(OCC(=O)Nc2ccncc2)c1	18	-15	-8	5	x	x	x
O=C(Nc1ccc2c(c1)ncn2C1CCCCC1)c1ccco1	53*	-22	14	-4	70*	55*	52*
O=C(/C=C/c1cccc(Cl)c1)c1nc2ccccc2[nH]1	92*	125	-89	10	85*	99*	93*
CCc1cc2cccc(C)c2nc1SCC(=O)NC1CCCC1	12	-18	-11	28	x	x	x
Cn1c(=O)c(C(=O)Nc2ccccn2)c(O)c2ccccc21	51*	29	35	5	63*	40	49
CCn1c2ccccc2c2cc(/C=N/n3cn[nH]c3=S)ccc21	68*	7	-27	7	74*	82*	63*
N/C(=N\OC(=O)CCC1CCCC1)c1cccnc1	2	231	-13	17	x	x	x
Nc1ccccc1O	33	28	x	x	x	x	x
Cn1nnc(NC(=S)NC(=O)c2cccc3ccccc23)n1	56*	-10	11	13	64*	71*	55*
CC(=O)N(/N=C1\Sc2ccccc2C1=O)c1ccccc1C	54*	-10	-35	-6	48*	16	42
FC(F)(F)c1cc(-c2ccco2)nc(NCc2cccnc2)n1	53*	-10	-3	6	66*	52*	36
CCc1cc2cc(C)ccc2nc1SCC(=O)NC1CCCC1	54*	479	-24	-2	62*	35	32
